Reference: PubChem BioAssay (Tox21)
Records with an inconclusive call do not appear. Calls of active or inactive are those of the source. Unless noted, the call rests on the fitted dose curve; in most records, active means well fitted curve in the direction sought with a large enough effect in the repeat runs; inconclusive means weak or mixed curves; inactive means no such curve, though single readings can be large; an effect the other way counts as inactive or inconclusive.

Assays:
[1] = qHTS assay to identify small molecule agonists of the TGF-beta/Smad signaling pathway (AID 1346859; active means well fitted activation curve with a large enough effect in the signal ratio in the repeat runs, not every such curve was filed as active; the % refers to the signal ratio; further: series mostly up to about 77 µM)
In short: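 HEK 293T cells stably carrying a beta-lactamase reporter driven by the Smad binding element were seeded overnight, exposed to DMSO-dissolved compounds for 5 hr at 37 C, 5% CO2, then loaded with FRET substrate for 2 hr at room temperature.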

[2] = target: Thyrotropin-releasing hormone receptor (Homo sapiens) (UniProt P34981); assay: qHTS assay to identify small molecule agonists of the thyrotropin-releasing hormone receptor (TRHR) signaling pathway (AID 1346891; calls by dose curve; further: series mostly up to about 58 µM)
In short: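 TRHR-expressing HEK293 cells were plated 18 h at 37 °C/5% CO2, loaded with calcium dye 2 h at 37 °C, then given compound in DMSO; fluorescence was read kinetically for 3 min at 1 s intervals.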

[3] = Human pregnane X receptor (PXR) small molecule agonists, qHTS cell viability counter screen (AID 1346977); further: nearly all actives have a fitted effect of over 50% in size
In short: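 PXR-Luc HepG2 cells in medium with 5% charcoal-stripped FBS were pre-incubated 5hr, then exposed to compounds for 24hr at 37C. Viability was read in the same wells by CellTiter-Fluor fluorescence, reagent added after 23hr with a 1hr incubation.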

[4] = Caspase-3/7 induction in HepG2 cells by small molecules, qHTS assay (AID 1346978); further: nearly all actives have a fitted effect of over 15% in size
In short: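 Wild-type HepG2 cells, 2,000/well, settled 5 hr at 37 C and 5% CO2, then compound-treated for 17 hr; caspase-3/7 activity read by luminescent Caspase-Glo 3/7 after 30 min at room temperature.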

[5] = Caspase-3/7 induction in CHO-K1 cells by small molecules, qHTS cell viability counter screen (AID 1346979); further: nearly all actives have a fitted effect of over 35% in size; further: potency means the concentration at half of the fitted maximal effect
In short: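 Wild-type CHO-K1 cells were seeded at 1,500 per well, rested 5hr at 37 C, then exposed to compounds in DMSO. After 16hr, CellTiter-Fluor reagent was added and fluorescence read 1hr later as the viability measure.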

[6] = Caspase-3/7 induction in HepG2 cells by small molecules, qHTS cell viability counter screen (AID 1346981); further: series mostly up to about 92 µM; nearly all actives have a fitted effect of over 30% in size
In short: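 Wild-type HepG2 cells, 2,000/well, settled 5 hr at 37 C, 5% CO2 before compound addition. Viability read by CellTiter-Fluor fluorescence, reagent added after 16 hr compound exposure, then 1 hr at 37C, in the same wells as the caspase read.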

[7] = target: Nuclear receptor subfamily 1 group I member 2 (Homo sapiens) (UniProt O75469); assay: Human pregnane X receptor (PXR) small molecule agonists, qHTS assay (AID 1346982); further: nearly all actives have a fitted effect of over 35% in size; further: potency means the concentration at half of the fitted maximal effect
In short: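 PXR-Luc HepG2 reporter cells (CYP3A4-driven luciferase) in 5% charcoal-stripped FBS medium, plated 5 h before compound addition, then treated 24 h at 37C. Luciferase read by ONE-Glo luminescence after 30 min at room temperature.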

[8] = Caspase-3/7 induction in CHO-K1 cells by small molecules, qHTS assay (AID 1346980); further: nearly all actives have a fitted effect of over 15% in size
In short: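 Wild-type CHO-K1 cells exposed to compounds for 17hr at 37 C, 5% CO2. Caspase-3/7 activity then measured by Caspase-Glo 3/7 luminescence after 30min at room temperature.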

[9] = target: Nuclear receptor subfamily 1 group I member 2 (Rattus norvegicus) (UniProt Q9R1A7); assay: Rat pregnane X receptor (rPXR) activation by small molecules, qHTS assay (AID 1346983); settings: rPXR luciferase reporter cells, One-Glo luminescence, 24 h; max activation: stronger effect = higher value; further: nearly all actives have a fitted effect of over 20% in size
In short: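 Cell-based rPXR activation assay: rPXR cells, 2,000 per well, rested 5hr at 37 C, then exposed to compounds in DMSO for 24 hr at 37 C. Luciferase activity read by One-Glo luminescence after 30 min at room temperature.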
On the % scale 0 is the no-effect control and ±100 the full control effect.

Nuclear receptor subfamily 1 group I member 2 (Homo sapiens), sequence (O75469 whole entry, looked up): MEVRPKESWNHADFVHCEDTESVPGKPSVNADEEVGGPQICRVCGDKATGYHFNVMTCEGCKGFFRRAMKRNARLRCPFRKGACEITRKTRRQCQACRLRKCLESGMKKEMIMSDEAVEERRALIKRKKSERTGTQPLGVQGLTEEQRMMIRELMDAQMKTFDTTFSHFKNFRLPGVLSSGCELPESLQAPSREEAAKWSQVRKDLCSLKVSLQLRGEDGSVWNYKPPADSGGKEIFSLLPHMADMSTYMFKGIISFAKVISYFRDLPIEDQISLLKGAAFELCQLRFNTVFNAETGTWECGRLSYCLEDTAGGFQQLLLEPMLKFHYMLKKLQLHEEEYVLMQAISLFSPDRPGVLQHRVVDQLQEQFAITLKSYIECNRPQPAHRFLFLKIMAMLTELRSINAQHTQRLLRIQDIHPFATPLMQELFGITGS
Thyrotropin-releasing hormone receptor (Homo sapiens), sequence (P34981 whole entry, looked up): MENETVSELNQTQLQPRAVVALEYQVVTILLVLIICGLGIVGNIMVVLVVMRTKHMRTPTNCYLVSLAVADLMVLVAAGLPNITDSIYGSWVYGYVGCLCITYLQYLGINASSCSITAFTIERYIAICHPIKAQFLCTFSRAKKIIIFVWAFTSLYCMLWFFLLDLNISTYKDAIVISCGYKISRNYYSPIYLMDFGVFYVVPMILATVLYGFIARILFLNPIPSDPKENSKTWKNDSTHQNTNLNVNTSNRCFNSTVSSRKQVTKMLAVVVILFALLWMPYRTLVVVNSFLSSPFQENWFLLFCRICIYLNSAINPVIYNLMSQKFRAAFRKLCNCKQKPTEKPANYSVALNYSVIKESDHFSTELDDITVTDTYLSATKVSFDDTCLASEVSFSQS
Nuclear receptor subfamily 1 group I member 2 (Rattus norvegicus), sequence (Q9R1A7 whole entry, looked up): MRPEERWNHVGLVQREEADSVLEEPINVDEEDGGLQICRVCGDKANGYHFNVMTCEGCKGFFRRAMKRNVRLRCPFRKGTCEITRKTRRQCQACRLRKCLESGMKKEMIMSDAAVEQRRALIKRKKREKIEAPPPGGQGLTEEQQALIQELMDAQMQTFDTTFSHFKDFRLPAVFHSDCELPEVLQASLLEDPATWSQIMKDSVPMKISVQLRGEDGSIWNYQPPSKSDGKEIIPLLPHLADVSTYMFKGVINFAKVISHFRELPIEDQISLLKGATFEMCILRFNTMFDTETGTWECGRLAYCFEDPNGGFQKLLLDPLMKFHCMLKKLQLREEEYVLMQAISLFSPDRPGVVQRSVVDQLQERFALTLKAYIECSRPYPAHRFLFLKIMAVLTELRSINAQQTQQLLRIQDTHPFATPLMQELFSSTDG

C/C=C(\C)C=O
inactive: outcome [1] | Potency [2] | outcome [3] | outcome [4] | Potency [5] | outcome [6] | Potency [7]

C=CCOC(=O)CCCCCCCC
inactive: outcome [1] | outcome [3] | outcome [4] | Potency [5] | outcome [8] | outcome [6]

C=CC(=O)CC
inactive: outcome [1] | outcome [3] | outcome [4] | Potency [5] | outcome [8] | outcome [6] | Potency [7]

CC/C=C/CCCCCCCCCCOC(C)=O
inactive: outcome [1] | outcome [3] | outcome [4] | Potency [5] | outcome [6] | Potency [7]

c1cc2ccc3ccc4ccc5cccc6c(c1)c2c3c4c56
inactive: activation [1] 25.1% [at 2.72 µM] | activity change, negative = cytotoxicity [3] 0.555% [at 3.27 µM] | caspase activation [4] 1.34% [at 3.27 µM] | activity change, negative = cytotoxicity [5] 14.9% [at 3.27 µM] | caspase-3/7 activation [8] 0.273% [at 3.27 µM] | activity change, negative = cytotoxicity [6] -2.99% [at 3.27 µM] | activation [7] 3.44% [at 3.27 µM]

C=CCCCCCCCCCCCCCC
inactive: activation [1] 0.917% [at 15.8 µM] | activity change, negative = cytotoxicity [3] 1.28% [at 19 µM] | caspase activation [4] 1.32% [at 19 µM] | activity change, negative = cytotoxicity [5] 5.54% [at 19 µM] | activity change, negative = cytotoxicity [6] -0.984% [at 19 µM] | activation [7] 1.1% [at 19 µM]

CC(=O)O[C@@H]1CC2C3CCc4cc(OC(=O)c5ccccc5)ccc4C3CCC2(C)[C@H]1OC(C)=O (stereo partly drawn)
inactive: outcome [1] | Potency [2] | outcome [3] | outcome [4] | Potency [5] | outcome [6] | Potency [7]

CCC(C)(C)C
inactive: outcome [1] | Potency [2] | outcome [3] | outcome [4] | Potency [5] | outcome [6] | Potency [7]

COc1cc(C(=O)NC2CCCNC2)cc(OC)c1OC (stereo not drawn)
inactive: outcome [1] | outcome [3] | outcome [4] | Potency [5] | outcome [8] | outcome [6]

Cc1cc(=O)oc2cc(O[C@@H]3SC[C@@H](O)[C@H](O)[C@H]3O)ccc12
inactive: outcome [1] | outcome [3] | outcome [4] | Potency [5] | outcome [6]

CC(CC(=O)Cl)CC(C)(C)C (stereo not drawn)
inactive: outcome [1] | outcome [3] | outcome [4] | Potency [5] | outcome [8] | outcome [6] | Potency [7]

C[C@H]1COc2c(C3(N)CC3)c(F)cc3c(=O)c(C(=O)O)cn1c23
inactive: outcome [1] | outcome [3] | outcome [4] | Potency [5] | outcome [8] | outcome [6] | Potency [7] | max activation [9] -2.87%

CC(C)(C)C(=O)CCc1ccc(Cl)cc1
inactive: outcome [1] | Potency [2] | outcome [4] | Potency [5] | outcome [8] | outcome [6] | Potency [7]

CCCCCCCCCCCCCCCCN(C)C
inactive: activation [1] 0.329% [at 6.97 µM] | activity change, negative = cytotoxicity [3] 1.81% [at 8.39 µM] | caspase activation [4] 0.737% [at 8.39 µM] | activity change, negative = cytotoxicity [5] -2.77% [at 8.39 µM] | caspase-3/7 activation [8] -0.483% [at 8.39 µM] | activity change, negative = cytotoxicity [6] -1.8% [at 8.39 µM]

CCCC(C)C(O)CC (stereo not drawn)
inactive: outcome [1] | outcome [3] | outcome [4] | Potency [5] | outcome [8] | outcome [6]

Cc1nc2ccc(Cl)cc2[nH]1
inactive: outcome [1] | Potency [2] | outcome [4] | outcome [8]
active: Potency [5] 17.2 µM | Potency [7] 12.2 µM

CN(C)c1ccncc1
inactive: outcome [1] | outcome [3] | outcome [4] | Potency [5] | outcome [8] | outcome [6]

CCCCCCCOC(C)=O
inactive: outcome [1] | Potency [2] | outcome [3] | outcome [4] | Potency [5] | outcome [6] | Potency [7]

COc1cc(NS(=O)(=O)c2ccc(N)cc2)ncn1
inactive: outcome [1] | Potency [2] | outcome [3] | outcome [4] | Potency [5] | outcome [8] | outcome [6] | max activation [9] -2.45%

CCOC(=O)CC
inactive: outcome [1] | outcome [3] | outcome [4] | Potency [5] | outcome [8] | outcome [6] | Potency [7]

C=CCCCCCCCCOC(C)=O
inactive: outcome [1] | Potency [2] | outcome [4] | Potency [5] | outcome [8] | outcome [6] | Potency [7]

Cc1ccc(N)nc1
inactive: outcome [1] | outcome [4] | Potency [5] | outcome [8] | outcome [6]

Clc1ccc2c(c1)Nc1ccccc1S2
inactive: outcome [1] | outcome [4] | Potency [5] | outcome [8] | outcome [6]

CC(C)OCCO
inactive: outcome [1] | outcome [4] | Potency [5] | outcome [8] | outcome [6] | Potency [7]

O=c1c(O)c(O)c1=O
inactive: outcome [1] | outcome [4] | Potency [5] | outcome [6] | Potency [7]

CC(=O)OC/C=C(/C)CCC=C(C)C
inactive: outcome [1] | outcome [4] | Potency [5] | outcome [8] | outcome [6] | Potency [7]

O=c1[nH]c(=O)c2cn[nH]c2[nH]1
inactive: outcome [1] | outcome [4] | Potency [5] | outcome [8] | outcome [6]

CCCCCCCCC1CO1 (stereo not drawn)
active: Potency [7] 55.7 µM
inactive: outcome [1] | outcome [4] | Potency [5] | outcome [8] | outcome [6]

CC(C)(O)c1ccc(C(C)(C)O)cc1
inactive: outcome [1] | outcome [3] | outcome [4] | Potency [5] | outcome [6] | Potency [7]
